Values joined by “and” are separate entries in the source; they are usually repeats but may differ in a detail not shown here. Equal entries are not always repeated. Results filed as inconclusive are left out. Unmarked numbers belong to inactive results. Active and inactive are the calls of the source. The call rests on the fitted dose curve; in most records, active means well fitted curve in the direction sought with a large enough effect; inconclusive means small, poorly fitted or top-dose-only effect, or another doubt; inactive means no such curve, though single readings can be large; an effect the other way counts as inactive or inconclusive.
Assays:
[1] = Primary qHTS for small molecule stabilizers of the endoplasmic reticulum resident proteome: Secreted ER Calcium Modulated Protein (SERCaMP) assay (AID 1508630)
Summary of the method: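 The SH-SY5Y reporter protocol was run at 3 concentrations up to 38.3 uM (primary) or 11 concentrations (follow-up): 16 h compound, 100 nM thapsigargin for 4 h, then extracellular luciferase luminescence.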

[2] = Primary qHTS for inhibitors of nuclear receptor binding SET domain protein 2 (NSD2) in an isogenic RCH-ACV NSD2 p.E1099K mutant (9B) (AID 1645876); further: nearly all actives have a fitted effect of over 70% in size; further: potency means the concentration at half of the fitted maximal effect
[3] = Primary qHTS for inhibitors of nuclear receptor binding SET domain protein 2 (NSD2) in an RCH-ACV wild type WT cells (2C) (AID 1645877); further: nearly all actives have a fitted effect of over 70% in size; further: potency means the concentration at half of the fitted maximal effect
On the % scale 0 is the no-effect control and ±100 the full control effect.

SMILES | Potency [1] | Potency [2] | Potency [3] | activity change, negative = inhibition [1]
Cn1c(=O)n(-c2ccc(C(C)(C)C#N)cc2)c2c3cc(-c4cnc5ccccc5c4)ccc3ncc21 | inactive | 103 nM (active) and 38.2 nM (active) | 91.6 nM (active) and 42.8 nM (active) | –
Cc1nc2cnc3ccc(C#Cc4cccnc4)cc3c2n1-c1ccc(C(C)(C)C#N)cc1 | inactive | 7.31 µM (active) and 148 nM (active) | – | –
O=C(O)[C@H](Cc1c[nH]c2ccccc12)N1C(=O)c2ccccc2C1=O | inactive | inactive | – | –
CNC(=O)c1ccccc1Nc1nc(Nc2ccc(N3CCOCC3)cc2OC)ncc1Cl | inactive | 2.05 µM (active) and 2.35 µM (active) | 649 nM (active) and 1.05 µM (active) | –
NC(=O)Nc1cc(-c2cccc(F)c2)sc1C(=O)N[C@H]1CCCNC1 | inactive | 81.7 nM (active) and 74.2 nM (active) | 81.7 nM (active) and 74.2 nM (active) | –
C=CC(=O)Nc1cc2c(Nc3ccc(F)c(Cl)c3)ncnc2cc1OCCCN1CCOCC1 | inactive | 1.68 µM (active) and 2.95 µM (active) | – | –
O=C(CCCCCCNC(=O)c1cnc(N(c2ccccc2)c2ccccc2)nc1)NO | inactive | 728 nM (active) and 2.95 µM (active) | – | –
CC(C)[C@H](C(=O)Nc1ccc(C(=O)NO)cc1)c1ccccc1 | inactive | inactive | inactive | –
C=C1C(=CC=C2CCC[C@]3(C)[C@@H]([C@H](C)C=C[C@H](C)C(C)C)CC[C@@H]23)C[C@@H](O)C[C@@H]1O | inactive | inactive | inactive | –
O=C(Nc1cc(C(F)(F)F)cc(C(F)(F)F)c1)c1cc(Cl)ccc1O | inactive | 3.25 µM (active) and 2.63 µM (active) | 2.3 µM (active) and 2.95 µM (active) | –
Cc1cn2c(-c3cn[nH]c3)cnc2c(Nc2ccc(C(=O)N3CCNCC3)cc2F)n1 | inactive | 9.16 µM (active) | 12.9 µM (active) | –
CCN1CCN(CC(=O)Nc2ccc(-c3cccc4c(=O)cc(N5CCOCC5)oc34)c3sc4ccccc4c23)CC1 | inactive | 66.8 nM (active) and 257 nM (active) | 94.4 nM (active) and 257 nM (active) | –
c1cc(-c2cnn3cc(-c4ccc(OCCN5CCCCC5)cc4)cnc23)ccn1 | inactive | 3.66 µM (active) and 3.72 µM (active) | 2.91 µM (active) and 3.32 µM (active) | –
Cc1c(NC(=O)OC[C@@H]2COCCN2)cn2ncnc(Nc3ccc4c(cnn4Cc4cccc(F)c4)c3)c12 | inactive | 16.6 µM (active) | 14.8 µM (active) | –
CCN(CC)CCCCNc1ncc2cc(-c3cc(OC)cc(OC)c3)c(NC(=O)NC(C)(C)C)nc2n1 | inactive | 16.4 µM (active) and 14.8 µM (active) | 14.6 µM (active) and 14.8 µM (active) | –
Cc1cc(C(=O)N2CCN(c3cccc(Cl)c3)CC2)n(-c2ccccc2)n1 | inactive | 2.09 µM (active) | 1.32 µM (active) | –
Nc1ccccc1NC(=O)c1ccc(CNC(=O)OCc2cccnc2)cc1 | inactive | 578 nM (active) and 742 nM (active) | 459 nM (active) and 662 nM (active) | –
N#CCNC(=O)c1ccc(-c2ccnc(Nc3ccc(N4CCOCC4)cc3)n2)cc1 | inactive | 817 nM (active) and 2.63 µM (active) | 1.15 µM (active) and 2.95 µM (active) | –
CC(=O)OCCN1C(=O)c2c(C)nc3ccc(S(=O)(=O)N4CCOCC4)cc3c2C1=O | inactive | inactive | inactive | –
COc1ccc(CC2c3cc(OC)c(OC)cc3CC[N+]2(C)CCC(=O)OCCCCCOC(=O)CC[N+]2(C)CCc3cc(OC)c(OC)cc3C2Cc2ccc(OC)c(OC)c2)cc1OC (stereo not given) | – | 23.5 µM (active) | 23.5 µM (active) | 101% [at 7.35 µM]
C=CC(=O)Nc1cc2c(Nc3ccc(F)c(Cl)c3)ncnc2cc1C#CC(C)(C)N1CCN(C)CC1 | inactive | 2.63 µM (active) | 2.63 µM (active) | –
CC(=O)Nc1sc2c(c1-c1nc3ccccc3s1)CNC2 | inactive | 2.9 µM (active) | 2.9 µM (active) | –
O=C(O)c1ccc2cc(-c3ccc(O)c(C45CC6CC(CC(C6)C4)C5)c3)ccc2c1 | inactive | 0.934 µM (active) | 0.59 µM (active) | –

Source: PubChem BioAssay (NCATS)
